Measured values: PubChem BioAssay (NCI)
The panel holds about 83,000 compounds, 20% with a hit somewhere; the sample as a whole holds those more often.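 Cells were grown in 96-well plates and exposed to the test compound at a single concentration for 48 hours; results are reported as percent growth, with values below 10 considered active.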 Active and inactive are the calls of the source.

Each compound was assayed on SR leukemia (assay: NCI-60 one-dose screen, 48 h (100 = growth as untreated, 0 = no growth, -100 = all killed)). Settings: 10 µM unless noted.
Procedure: Growth inhibition of the SR human tumor cell line is measured as a screen for anti-cancer activity. Cells are grown in 96 well plates and exposed to the test compound for 48 hours. Compounds are tested at a single concentration, which is 10^-5 M for most compounds. The reported endpoint is percent growth (GI% or GIPRCNT), where numbers from 0 - 100% represent growth inhibition, and numbers from -100% - 0 represent cell death. For example, a value of 40 represents 60% growth inhibition. A value of 0 means no net growth occurred over the course of the experiment. A value of -40 indicates 40% of cells at the beginning of the experiment died by the end of the experiment. A value of -100 means all cells are dead at the end of the experiment.
NCI-60 Human Tumor Cell Lines Screen was performed using the standard one-dose NCI protocol, which is described in more detail at https://dtp.cancer.gov/discovery_development/nci-60/default.htm.
Compounds with GIPRCNT values below 10 were considered active. Activity score was based on GIPRCNT using the following formula: […]
Score is 0 for GIPRCNT values of 100 or above, 50 for GIPRCNT values of 0, and 100 for GIPRCNT values of -100.

| Compound | growth |
| --- | --- |
| COc1ccc(C/C(C)=C(\c2ccc(OCCN3CCOCC3)cc2)c2ccc(OC(=O)Cc3ccccc3)cc2)cc1 | -38.2% (active) |
| CCC1(C)CC(CCNCc2ccccc2O)(c2ccc(C)cc2)CCO1 (stereo not given) | 96% (inactive) |
| C=COC(=O)CCN1CC1 | 100% (inactive) |
| CCCCCCCCCCCCCCCCCCOc1ccccc1COP(=O)(O)OOCC[N+](C)(C)C | -8.81% (active) |
| CC12CC=CCC1CCC1C2CCC2(C)C(c3ccc(=O)oc3)CCC12O (stereo not given) | -3.66% (active) |
| CC(=O)O[C@H](C[C@H](C(C)C)N(C)C(=O)[C@@H](NC(=O)[C@H]1CCCN1C)C(C)C)c1nc(C(=O)N[C@@H](Cc2ccccc2)C[C@H](C)C(=O)O)c(C)s1 | 8.27% (active) |
| O=C1Nc2ccccc2C2c3cccn3-c3ccccc3CN12 (stereo not given) | 19% (inactive) |
| N/C(=N/N=C/c1ccncc1)N[N+](=O)[O-] | 90.9% (inactive) |
| ClCCN(CCCl)c1ccc(-n2cnc3c(Cl)ncnc32)cc1 | -29.2% (active) |
| C[C@]12CCc3sc(-c4cccc(F)c4)nc3C1=CC[C@@H]1[C@@H]2CC[C@]2(C)C(=O)CC[C@@H]12 | 5.11% (active) |
| COC(=O)[C@@H](C)C[C@H](Cc1ccccc1)NC(=O)c1csc([C@@H](C[C@H](C(C)C)N(C)C(=O)C2(NC(=O)[C@H]3CCCCN3C)CC2)OC(C)=O)n1 | 11% (inactive) |
| O=C1CCC2(O)[C@@H]3Cc4ccc(O)c5c4[C@]2(CCN3Cc2ccoc2)C1O5 (stereo not given in full) | 95.4% (inactive) |
| CCCCN1CCCC[C@@H]1C(=O)N[C@H](C(=O)N(C)[C@H](CCc1nc(C(=O)N[C@@H](Cc2ccccc2)C[C@H](C)C(=O)OC)cs1)C(C)C)[C@@H](C)CC | 8% (active) |
| Cc1ccc(Nc2nc3c(s2)C2=CC[C@@H]4[C@H](CC[C@]5(C)C(=O)CC[C@@H]45)[C@@]2(C)CC3)cc1 | 12.9% (inactive) |
| O=[N+]([O-])c1ccc([Se]C2CCCCC2Cl)c([N+](=O)[O-])c1 (stereo not given) | 78.7% (inactive) |
| CC1=C(O)[C@@](C)(CCCCC[C@H](C)CCCCc2ccc(O)cc2)OOC1=O | 50.1% (inactive) |
| CC1(C)N=C(N)N=C(N)N1c1ccc(CCC(=O)Nc2ccc(S(=O)(=O)F)cc2)c(Cl)c1 | 6.43% (active) |
| COC(=O)[C@@H](C)C[C@H](Cc1ccccc1)NC(=O)c1csc([C@@H](C[C@H](C(C)C)N(C)C(=O)[C@@H](NC(=O)[C@H]2CCCCN2C)C2CC2)OC(C)=O)n1 | 2.03% (active) |
| CC(=O)Nc1nc2c(s1)CC[C@@]1(C)C2=CC[C@H]2[C@@H]3CC[C@H](O)[C@@]3(C)CC[C@@H]21 | 24.9% (inactive) |
| CC12CCC3C(C=CC4=C(N)C(=O)CCC43C)C1CCC2=O (stereo not given) | -18.1% (active) |

| Compound | growth |
| --- | --- |
| O=C1NC(=O)C(=Cc2cn(CCCCCCn3c4ccccc4c(=O)c4ccccc43)c3ccccc23)C(=O)N1 | 93.5% (inactive) |
| O=C(O)C(Cl)(Cl)C(F)(F)F | 122% (inactive) |
| CCCCCCCC[N+](C)(CCCCCCCC)CCCCCCCC | 28.1% (inactive) |
| CN1CC(=O)N(O)C1(C)c1cccnc1 (stereo not given) | 92% (inactive) |
| Fc1ccc2c(c1)c(-c1nc(-c3c[nH]c4ncccc34)cs1)cn2CCN1CCOCC1 | 39.7% (inactive) |
| Nc1nnnc2nc[nH]c12 | 5.26% (active) |
| C/C(=C\c1ccn(-c2ccccc2N)n1)[C@@H]1C[C@@H]2O[C@]2(C)CCC[C@H](C)[C@H](O)[C@@H](C)C(=O)C(C)(C)[C@@H](O)CC(=O)O1 | 17.4% (inactive) |
| COc1cc(/C=C\c2cc(OC)c(OC)c(OC)c2)cc(NS(=O)(=O)c2cccc(Cl)c2)c1OC | 10.6% (inactive) |
| CC1=C(CCCOC(=O)CN)C2=C(C)C3(CC3)[C@@](C)(O)C(=O)C2=C1 | 94.7% (inactive) |
| O=C(Nc1ccc(O)cc1)C(Cl)(Cl)Cl | 96.6% (inactive) |
| CN1C(=O)C(=Cc2cn(Cc3ccccc3)c3ccccc23)C(=O)N(C)C1=O | 68.6% (inactive) |
| CC(=O)[C@H]1CC[C@H]2[C@@H]3CC[C@H]4C[C@H](N)CC[C@]4(C)[C@H]3CC[C@]12C | 32.3% (inactive) |
| CCC(CC)CC1(C)CC2(C)CCOC2OO1 (stereo not given) | 113% (inactive) |
| COC[C@@H]1C[C@@]2(C)[C@@H](CC[C@@H]3[C@@H]2CC[C@@]2(C)[C@H]3CC[C@]2(C)O)CC1=O | 83.7% (inactive) |
| C[C@]12CCc3nc(Nc4ccccc4F)sc3C1=CC[C@@H]1[C@@H]2CC[C@]2(C)C(=O)CC[C@@H]12 | 11.4% (inactive) |
| Fc1ccc(N2COOC3(OOC2)C2CC4CC(C2)CC3C4)cc1 | -19.2% (active) |
| Cc1cc(N(CCCl)CCCl)ccc1C=Nc1ccc(-c2csc(Cc3ccccc3)n2)cc1 | 27.2% (inactive) |
| O=C(O)CNC(=O)C(Cl)(Cl)Cl | 89.8% (inactive) |
| C/C(Cc1ccc(Cl)cc1)=C(\c1ccc(OCCN2CCOCC2)cc1)c1ccc(OC(=O)Cc2ccccc2)cc1 | 87.1% (inactive) |
| COc1cc(C=Nc2cccc(C(=O)O)c2)ccc1N(CCCl)CCCl | 91.9% (inactive) |
